In all, about 350,000 compounds went through this assay and about 7,000 (2%) were called active. No stated cut-off is given here; in the data, active means activation above about 40%; inconclusive means no clear call, values can overlap the other calls; inactive means below that. Many of the other results were omitted from the sample, so actives are more common in it than they were.
Assay: Bmi1 luciferase reporter increase in mESCs, primary screen, esBAF inhibitor project, mouse ES cells, Bmi1 luciferase knock-in, single point (AID 602393);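 further: 0% = median of the plate's neutral control wells and 100% = double that signal; a rise in the Bmi1 reporter signal indicates esBAF inhibition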
Settings: 24 h, at 12.5 µM, hits give high values, 100% = twice the neutral-well signal

Reporter increase, active:
CN1/C(=C\C(=O)c2cccnc2Cl)C(C)(C)c2ccccc21 48.4%
Cc1csc2nc(COC(=O)c3cccc(N(C)C)c3)cc(=O)n12 82.1%
COc1ccc(C(=O)NC(=S)NC2CCCCC2)cc1 53.2%
COC(=O)/C(=C1\Oc2ccc(C(C)(C)C)cc2S1)C(F)(F)F 53.4%
O=C(Cc1ccc(Cl)cc1)c1ccccc1 61.9%
COC(=O)CCC(=O)N1CCCC(CO)(Cc2ccccc2)C1 (centres undefined) 88.3%
CC(C)Cc1ccc(-c2cc3nc(NCc4cccc(Cl)c4)ccn3n2)cc1 79.4%
Cc1ccc(S(=O)(=O)/N=C(/Nc2ccccn2)c2ccc(Cl)cc2)cc1 45.6%
Cn1c(SCc2c(F)cccc2Cl)nnc1-c1cnccn1 59%
O=C(CNC(=O)c1ccc2ccccc2c1)Nc1ncccc1O 51.4%
CCN(CC)c1ccc(C(=O)OCC(=O)c2ccco2)cc1 69.5%
CC(=O)Nc1cccc(-c2csc(Nc3cccc(C)n3)n2)c1 51.5%
CNS(=O)(=O)c1ccc(NC(=O)Nc2ccc3c(c2)OCO3)cc1 52.5%
Cc1cc(NC(=O)COc2ccc(Cl)cc2Cl)n(CCC#N)n1 97.9%
CCOC(=O)C1(Cc2cccc(OC)c2)CCCN(C(=O)CCSC)C1 (centres undefined) 51.6%
COc1ccc(-c2nnc(SCc3cccnc3)o2)cc1 52.4%

Reporter increase, inactive:
CCCCC(=O)Nc1cc(C)c2c(=O)oc3ccccc3c2n1 -4.09%
C[C@H](CO)N1C[C@H](C)[C@H](CN(C)Cc2ccccn2)Oc2ncc(C#CCc3ccccc3)cc2C1=O -3.58%
C[C@H](CO)N1C[C@H](C)[C@@H](CN(C)S(=O)(=O)c2ccc(Cl)cc2)Oc2ccc(NS(=O)(=O)c3cccs3)cc2CC1=O 6.86%
C/C=C/c1cnc2c(c1)C(=O)N([C@H](C)CO)C[C@H](C)[C@@H](CN(C)C(=O)c1cccc(F)c1)O2 1.29%
O=C(C[C@@H]1CC[C@H]2[C@@H](COC[C@@H](O)CN2S(=O)(=O)c2cccc(F)c2)O1)NCCCN1CCOCC1 2.86%
COc1ccccc1C(=O)NC(=S)Nc1ccc(N2CCOCC2)cc1 25.5%
C[C@@H](NC(=O)C[C@@H]1CC[C@@H]2[C@H](COC[C@@H](O)CN2C(=O)Nc2cccc(F)c2)O1)c1ccccc1 11.2%
CCOc1ccc(C(=O)Nc2ccc(CN3CCOCC3)cc2)cc1Cl 9.32%
CN1C(=O)c2cc(NC(=O)c3ccc(Cl)cc3)ccc2OC[C@@H]2O[C@@H](CC(=O)O)CC[C@H]21 5.97%
N=c1c2c(-c3ccccc3)c(-c3ccccc3)n(Cc3ccccc3)c2ncn1CCCO -11.6%
COCC(=O)N[C@@H]1C=C[C@@H](CC(=O)N2CCCCC2)O[C@@H]1CO 0.0415%
CO[C@H]1CN(C)C(=O)c2cc(NC(=O)Nc3ccccc3)ccc2OC[C@@H](C)N(C(=O)Nc2c(C)noc2C)C[C@@H]1C 3.56%
COc1cc(-n2c(C)nc3cc(C(=O)NCc4ccco4)ccc32)cc(OC)c1OC -1.78%
C=CCN1C(=O)C(Cc2cccc(Cl)c2)S/C1=N/N=C/c1ccco1 (centres undefined) -2.3%
O=C(Nc1cccc2ccccc12)c1[nH]c(-c2ccccc2)c2c1C(=O)N(C1CC1)C2=O -8.26%
CCOC(=O)c1oc2ccccc2c1NC(=O)c1cccs1 -0.529%
COc1ccc(S(=O)(=O)Nc2cccc3c2O[C@@H](CN(C)S(=O)(=O)c2ccccc2)[C@@H](C)CN([C@@H](C)CO)C3=O)cc1 1.5%
CC(C)(C)C1CCC(=NNC(=O)c2cc(-c3ccccc3)n[nH]2)CC1 (centres undefined) -0.812%
CCn1c(Cc2cccs2)nnc1SCC(=O)c1ccc(C)cc1 25.1%
Cc1cccnc1CC(C)NC(=O)c1cc(COc2cncc(Cl)c2)on1 (centres undefined) 9.52%
COc1ccc(NC(=O)Nc2ccc3c(c2)C(=O)N([C@@H](C)CO)C[C@@H](C)[C@@H](CN(C)C(=O)Nc2ccc(F)cc2)OCCCC[C@@H](C)O3)cc1 4.33%
CS(=O)(=O)Nc1cccc(C2=NN(S(=O)(=O)c3ccccc3)C(c3cccs3)C2)c1 (centres undefined) -7.36%
CC(=O)c1ccc(N2Cc3ccccc3C2)cc1 23.9%
COc1cccc(C2CC(c3ccccc3)=NN2S(=O)(=O)c2ccccc2)c1OC (centres undefined) -2.12%
COCC(=O)N(C)C[C@H]1[C@@H](c2ccc(-c3cccnc3)cc2)[C@H](CO)N1C(C)=O 3.19%
O=C(c1cccc(F)c1)N1CC[C@@H]2[C@@H](CO)Nc3ccc(C#Cc4cccc(F)c4)cc3[C@@H]21 2.36%
CO[C@@H]1CC[C@H]2CCOc3c(C#N)cccc3C(=O)N(C)C[C@@H](OC)[C@H](C)C(=O)N(C)C[C@@H]1O2 -3.58%
Cc1nc2ccccc2c(=O)n1NC(=O)c1ccc(Cl)c([N+](=O)[O-])c1 3.65%
Cc1nn(CC(=O)NCC2CCCO2)c(=O)c2cc3ccccc3n12 (centres undefined) -0.752%
COCC#Cc1cnc2c(c1)C(=O)N([C@@H](C)CO)C[C@@H](C)[C@H](CN(C)C(=O)c1cnccn1)O2 3.45%
COc1ccc(S(=O)(=O)Nc2ccc3c(c2)C(=O)N([C@@H](C)CO)C[C@H](C)[C@@H](CN(C)C(=O)c2ccccc2)OCCCC[C@H](C)O3)cc1 -1.88%
CCCOC(=O)C1=C(C)NC2=C(C(=O)C(C(=O)OC)C(C)C2)C1c1ccc(N(C)C)cc1 (centres undefined) 8.57%
COc1ccccc1S(=O)(=O)N[C@@H]1CC[C@H](CC(=O)N2CCN(C)CC2)O[C@@H]1CO 0.975%
N#CNC1=NCN(CCc2ccccc2)CN1 -7.73%
Cc1ccc(-c2noc(CNC(=O)c3ccoc3C)n2)cc1 1.49%
COc1cc(C(=O)NCC2(c3ccccc3)CCCC2)ccc1OC(C)C -10.2%
Cc1ccc(S(=O)(=O)Nc2ccc3c(c2)C(=O)N([C@@H](C)CO)C[C@@H](C)[C@H](CN(C)Cc2ccncc2)O3)cc1 2.63%
C[C@H]1CN([C@@H](C)CO)C(=O)c2cccc(NS(=O)(=O)c3cccs3)c2O[C@H]1CN(C)C(=O)Nc1ccccc1 -1.97%
COCC(=O)N(C)C[C@@H]1Oc2cc(C3=CCCC3)ccc2S(=O)(=O)N([C@@H](C)CO)C[C@H]1C 0.332%
CC(C)c1nc2cc(C(=O)NC(C)c3cnn(C)c3)ccc2o1 (centres undefined) 3.1%
C[C@@H]1CN([C@H](C)CO)C(=O)c2cc(NC(=O)c3ccncc3)ccc2O[C@H]1CN(C)C(=O)Nc1ccc(C(F)(F)F)cc1 8.53%
C[C@H](NC(=O)C[C@H]1C=C[C@@H](NC(=O)C2CCOCC2)[C@@H](CO)O1)c1ccccc1 1.15%
COC(=O)C[C@@H]1CC[C@@H]2[C@@H](COc3ccc(NC(=O)C4CCOCC4)cc3C(=O)N2C)O1 1.18%
COc1ccc(CCNC(=O)c2c(C)nn(-c3ccccc3)c2Cl)cc1 -5.69%
O=C(OCc1nnc(-c2ccccc2)o1)c1cc(=O)[nH]c2ccccc12 -2.08%
O=C(C[C@@H]1C[C@@H]2c3cc(NC(=O)C4CCOCC4)ccc3O[C@@H]2[C@H](CO)O1)NCc1ccncc1 -0.887%
COc1ccc(-n2c(SC)nc(O)cc2=O)cc1 -1.49%
Cc1ccc(S(=O)(=O)N[C@@H]2CC[C@H](CCn3cc(C4(O)CCCC4)nn3)O[C@H]2CO)cc1 1.86%
COc1ccccc1-c1cnc2c(c1)C(=O)N([C@H](C)CO)C[C@H](C)[C@H](CN(C)C(=O)CN(C)C)O2 -4.34%
CC(=O)N1[C@H](CO)[C@H](c2ccc(-c3ccccc3)cc2)[C@H]1CNC(=O)C1CC1 2.48%
CC(=O)c1ccc(Nc2nc(C(N)c3ccccc3)cs2)cc1 (centres undefined) 20.6%
CCOc1ccc(/C=C(/C#N)c2nnc(N3CCOCC3)n2-c2ccccc2)cc1OC 2.69%
O=C(N[C@H]1CC[C@@H](CCNC(=O)C2CCC2)O[C@@H]1CO)c1ccncc1 -1.2%
COc1cccc(C#Cc2cnc3c(c2)C(=O)N([C@@H](C)CO)C[C@H](C)[C@H](CN(C)CC2CC2)O3)c1 -5.64%
Cc1noc(C)c1NC(=O)N(C)C[C@@H]1OCCCC[C@H](C)Oc2ccc(NC(=O)CCC(F)(F)F)cc2C(=O)N([C@@H](C)CO)C[C@@H]1C -15%
COc1ccc(-n2nc(C(=O)NCC(=O)N3CCN(c4ccccc4OC)CC3)c3ccccc3c2=O)c(OC)c1 30.3%
C[C@@H]1CCCCO[C@H](CN(C)C(=O)CCC(F)(F)F)[C@H](C)CN([C@@H](C)CO)C(=O)c2cc(NC(=O)CCCCCC(=O)Nc3ccccc3N)ccc2O1 1.1%
COc1cccc(CNC(=O)C[C@@H]2CC[C@@H]3[C@H](COc4ccc(NC(C)=O)cc4C(=O)N3C)O2)c1 -1.5%
Cc1ccc(S(=O)(=O)Nc2ccc3c(c2)C(=O)N([C@H](C)CO)C[C@H](C)[C@@H](CN(C)S(=O)(=O)c2cn(C)cn2)OCCCC[C@H](C)O3)cc1 -6.8%
CO[C@@H]1CN(C)C(=O)c2cc(NC(=O)c3ccccc3F)ccc2OC[C@H](C)NC[C@@H]1C -0.986%
O=C(Cc1ccc(Cl)cc1)NC(=S)Nc1ccccc1O 2.82%
CCC(=O)N(C)C[C@H]1Oc2cc(C#CC3CC3)ccc2S(=O)(=O)N([C@@H](C)CO)C[C@@H]1C -1.51%
CN1CCN(C(=O)C[C@@H]2C[C@H]3c4cc(NC(=O)NC5CCCC5)ccc4O[C@H]3[C@H](CO)O2)CC1 0.154%

From PubChem BioAssay AID602393 (Broad Institute, 2012)
